Results filed as inconclusive are left out. Entries that show only a call come without a potency. Calls of active or inactive are those of the source. Calls come from the whole dose curve; as a rule, active = well fitted inhibition curve with a large enough effect; inconclusive = small, poorly fitted or top-dose-only effect; inactive = no such curve, though single readings can be large or run the other way.
Potency is the fitted concentration of half-maximal effect.

Tumor susceptibility gene 101 protein (Homo sapiens), sequence (Q99816 whole entry, looked up, the tested form may be a part): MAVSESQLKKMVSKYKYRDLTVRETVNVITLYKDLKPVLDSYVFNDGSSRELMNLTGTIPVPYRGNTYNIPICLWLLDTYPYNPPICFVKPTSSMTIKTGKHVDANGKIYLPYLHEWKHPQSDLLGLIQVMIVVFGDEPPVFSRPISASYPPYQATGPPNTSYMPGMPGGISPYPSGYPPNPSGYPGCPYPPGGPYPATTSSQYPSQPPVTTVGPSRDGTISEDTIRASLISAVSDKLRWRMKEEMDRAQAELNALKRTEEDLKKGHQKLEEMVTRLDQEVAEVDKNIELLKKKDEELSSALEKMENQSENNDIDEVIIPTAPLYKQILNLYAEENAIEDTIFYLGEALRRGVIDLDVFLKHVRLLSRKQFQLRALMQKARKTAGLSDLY

This assay addresses Tumor susceptibility gene 101 protein (Homo sapiens) (UniProt Q99816). The experiment in a line: qHTS Assay for Iinhibitors of HIV-1 Budding by Blocking the Interaction of PTAP/TSG101: Hit Validation in TR assay. The conditions noted are these: Tsg101 binding domain + Texas Red-labeled PTAP peptide, fluorescence polarization, 20 min; series mostly up to 57.5 µM. In short, it runs like this: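 Texas Red-PTAP peptide (50 nM) binding to Tsg101 binding domain (10 uM), both final, in pH 7.5 HEPES buffer, read as polarization after 20 min at room temperature; compounds pinned before peptide addition.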
For orientation: qHTS replaces the single test concentration by a dilution series.
As to `CCN(CC)c1ccc2cc(-c3nc(-c4ccc(OC)cc4)cs3)c(=O)oc2c1`, the Potency entry is “inactive”. The value for `Cc1cccc(-n2c(O)c(C=Nc3ccc4c(c3)OCO4)c3ccccc3c2=O)n1` was “inactive”; that for `O=C1c2ccccc2S(=O)(=O)c2cc(N3CCN(C(=O)c4ccccc4)CC3)ccc21` was “inactive”; that for `Nc1ccc2c(c1)C/C(=C/c1ccco1)C2=O` was “inactive”. The value for `C1=C(c2ccc(-c3ccccc3)cc2)Nc2ncnn2C1c1ccco1` (centres undefined) was “inactive”; that for `CCN(c1ccc(N=Cc2c(O)n(Cc3ccc(OC)cc3)c(=O)c3ccccc23)cc1)C(C)C` was “inactive”. The value for `O=C(N/N=C/c1ccccc1Cl)c1[nH]c2ccc(Br)cc2c1-c1ccccc1` was “inactive”; that for `O=C(CN1C(=O)NC(Cc2c[nH]c3ccccc23)C1=O)Nc1ccccc1C(F)(F)F` (centres undefined) was “inactive”; that for `CN1CC=C2C(C#N)=C(N)C(C#N)(C#N)C(Cc3ccccc3)C2C1` (centres undefined) was “inactive”. Consider `O=C(CC1CC2CCC1C2)NCc1cccs1` (centres undefined), for which the Potency entry was “inactive”. Under `O=c1ccc2cc3c4c(c2o1)CCCN4CCC3` stands “inactive”.

`COc1ccc2c(C=Nc3c(C)n(C)n(-c4ccccc4)c3=O)c(O)n(Cc3ccco3)c(=O)c2c1`: the Potency entry is “inactive”. As to `CCN1CC=C2C(C#N)=C(N)C(C#N)(C#N)C(CCc3ccccc3)C2C1` (centres undefined), the Potency was 11.6 µM (active). Regarding `C(=N\NC1=Nc2cccc3cccc1c23)/c1ccccc1`, the Potency entry was “inactive”.

Turning to `CCCCn1c(SCC(=O)c2cc(OC)ccc2OC)nc2cc(S(N)(=O)=O)ccc21`, the Potency result was “inactive”. Take `CCOC(=O)c1cc2n(c1N)-c1ccccc1C2=O`: the Potency result was “inactive”.

`COc1ccc(-c2onc3ccc(Br)cc23)cc1`: the Potency entry was “inactive”. Under `Cc1ccc2c(c1)c1nc3ccccc3nc1n2C` stands “inactive”; under `CCn1nc(-c2ccccc2)c2nc3ccccc3nc21`, “inactive”. For the compound `Nc1nnnn1/N=C/c1cc(Cl)cc(Cl)c1O`, the Potency entry was “inactive”. With `CCCCCCn1c(=O)[nH]c2nc3cc(N)c(C)cc3nc2c1=O`, the Potency result is “inactive”. As for `CCc1ccccc1N=Cc1c(C)c(C#N)c2[nH]c3ccccc3n2c1=O`, the Potency entry was “inactive”. On to `Cc1ccccc1N1C(=O)c2cccc3c(N(C)CCO)ccc(c23)C1=O`, for which the Potency is 32.6 µM (active).

As for `CC(=O)Nc1ccc(N=Cc2c(O)ccc3ccccc23)cc1`, the Potency entry was “inactive”. Under `O=C1NC(c2ccco2)Nc2sc3c(c21)CCN(Cc1ccccc1)C3` (centres undefined) stands “inactive”. Under `COc1ccc2c(C#N)c3ccccn3c2c1` stands “inactive”.

With `COc1cccc(C(=O)c2sc3nc(-c4ccccc4)cc(C(F)(F)F)c3c2N)c1`, the Potency result is “inactive”. Under `O=c1[nH]c2c(s1)C=Nc1ccccc1N2` stands “inactive”.

As to `Cc1c2ccccc2nc2c(F)c(N(C)C)c(F)c(F)c12`, the Potency result was “inactive”. Regarding `COc1ccc(OC)c(/C=c2\sc3nc(-c4cccs4)nn3c2=O)c1`, the Potency result is “inactive”.

Consider `COc1cccc2c1C(=O)c1c(O)c3c(c(O)c1C2=O)CC(O)(C(C)=O)CC3OC1CC(O)C(O)C(C)O1` (centres undefined), for which the Potency result is “inactive”.

As for `O=C1c2cccc3c(O)ccc(c23)C(=O)N1Cc1ccccc1`, the Potency result is “inactive”. `Nc1c(C(=O)Nc2ccccc2F)sc2nc(Cc3ccccc3)cc(C(F)(F)F)c12`: the Potency entry is “inactive”. Turning to `COc1ccc(-c2cc(C(=O)N3CC(C)CC(C)C3)c3ccccc3n2)cc1OC` (centres undefined), the Potency result is “inactive”. Regarding `CCCn1c(O)c(N=Nc2ccc3ccccc3n2)c2ccccc21`, the Potency entry was “inactive”.

In the case of `Cc1oc2cc(O)ccc2c(=O)c1-c1nncn1-c1ccccc1`, the Potency result is “inactive”. As to `COc1ccccc1NC(=O)/C(C#N)=C/c1cc([N+](=O)[O-])ccc1N1CCCC1`, the Potency entry was “inactive”. Under `CC(=O)Nc1ccc2cc3ccc(NC(C)=O)cc3nc2c1` stands “inactive”; under `CCOC(=O)N1CCN(c2nc3ccccc3nc2C(C#N)S(=O)(=O)c2ccc(C)cc2)CC1` (centres undefined), “inactive”.

These data come from PubChem BioAssay AID651599 (National Center for Advancing Translational Sciences (NCATS), 2012).
